Measured values reported in PubChem BioAssay AID1117319 (Southern Research Institute, 2015).
Values joined by “and” are separate entries in the source; they are usually repeats but may differ in a detail not shown here. Equal entries are not always repeated. Among all 260,000 compounds or so, about 1,500 (0.58%) were called active. About 5% were inconclusive and are not listed.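 The calls were made as follows: active = inhibition above a set limit at one or more doses, reproduced on every date tested; inconclusive = results disagree between test dates, or hit never tested in dose response; inactive = the rest.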 A selection follows. Entries with a potency or affinity are not part of this list.

Each compound was assayed against Virion infectivity factor (Human immunodeficiency virus type 1 group M subtype B (isolate BH10)) + Virion infectivity factor (Human immunodeficiency virus type 1 group M subtype B (isolate BRU/LAI)) + Virion infectivity factor (Human immunodeficiency virus type 1 group M subtype B (isolate PCV12)) + Virion infectivity factor (Human immunodeficiency virus type 1 group M subtype B (isolate HXB2)) + DNA dC->dU-editing enzyme APOBEC-3G (Homo sapiens) (UniProt P69720+P69721+P69722+P69723+Q9HC16) (assay: HIV-1 Vif–A3G interaction blockers – biochemical, TR-FRET, GST-Vif 1-94, biotin-A3G peptide, dose response retest, primary screen (AID 1117319;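 also: Vif residues 1-94 fused to GST binding biotinylated APOBEC3G peptide 110-148; 0% = full assay without inhibitor and 100% = GST in place of GST-Vif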)). Details: TR-FRET GST-Vif / biotin-A3G peptide binding; active compounds read high.

inhibition, inactive:
C/C(=N\NC=O)c1ccncc1 -3.47%
COc1ccc(CC(=O)N(C)C2CCCCC2)cc1S(=O)(=O)N1CCOCC1 1.22%
Cc1ccc(C)c2c1c1ccccc1n2C -3.59%
COc1ccc2c(OC)cc(=O)n(C)c2c1 6.19%
COc1ccc2[nH]c(C)cc(=O)c2c1 -0.89%
COc1ccc2c(c1)c1ccccc1n2C 1.57%
Cc1ccc2c(c1)c1c(n2C)C(=O)CCC1 -2%
COc1ccc2[nH]c3ccccc3c2c1 1.16%
Cc1ccc2c(C)c(C)c(=O)n(C)c2c1 -6.81%
Cc1cc(=O)n(C)c2ccccc12 -5.08%
Cc1c(NC(=O)c2cc(-c3ccccc3)nc3ccccc23)c(=O)n(-c2ccccc2)n1C -2.43%
CC1=C(C(=O)OCc2ccccc2)C(c2ccccc2Br)NC(=O)N1 (stereo unspecified) -2.14%
COc1ccccc1C(O)(c1ccccc1)C(CN1CCOCC1)c1ccccc1 (stereo unspecified) 3.77%
COc1ccc(NC(=O)c2cc(-c3ccccc3)nc3c2c(C)nn3-c2ccccc2)c(OC)c1 1.03%
COC(=O)Cc1[nH]nc2c1C(C1C=CCCC1)C(C#N)=C(N)O2 (stereo unspecified) 7.26%
COc1ccc(C2/C=C\CN(C(=O)C3CC3)[C@H](Cc3ccccc3)C(=O)N2Cc2ccc(F)cc2)cc1 (stereo partly specified) 7.45%
CC1CCN(C(=O)CSc2nnc(-c3ccncc3)n2C)CC1 8.77%
COc1cc(OC)cc(C(=O)NC2CCN(CCCOc3ccccc3)CC2)c1 -2.34%
CCN(CC(=O)Nc1ccc(NC(C)=O)cc1)C(=O)c1ccc2ccccc2c1 8.12%
Nc1c(C(=O)CSc2nnc(-c3ccccc3F)o2)c(=O)[nH]c(=O)n1C1CC1 -9.99%
Cn1c2ccccc2c2c(=O)oc3ccccc3c21 -5.39%
CC(=O)n1c2ccccc2c2c1c1ccccc1n2C -6.7%
CCOc1ccccc1NC(=O)Nc1cccc(S(N)(=O)=O)c1 1.28%
O=C(/C=C/c1ccccc1)c1ccc2c(c1)OCO2 -5.81%
CCOc1ccc(-n2c(=O)c3c4c(sc3n(CC(=O)NCc3ccco3)c2=O)CCC4)cc1 -4.88%
Cc1sc2c(c1C)c(=O)n(-c1ccc(F)cc1)c(=O)n2CC(=O)NCc1ccco1 -4.06%
CCOC(=O)N1C/C(=C\c2ccccc2)C(=O)/C(=C/c2ccccc2)C1 1.34%
C=CC(=O)N1C/C(=C/c2ccccc2)C(=O)/C(=C\c2ccccc2)C1 6.41%
CC(C)CCNC(=O)C(=O)NCc1ccccc1 21.7%
COc1ccc(NC(=O)COC(=O)CCSc2ccccc2)cc1 -0.53%
COc1ccc(NC(=O)CCSc2ccc(F)cc2)cc1 29.9%
CC(=O)c1ccc(OCc2cc(C(=O)N3CCC[C@H]3CO)no2)cc1 1.22%
CCn1c(COc2ccc3c(c2)OCO3)nnc1SCC(=O)c1ccccc1 9%
CCn1c(COc2ccc3c(c2)OCO3)nnc1SCC(=O)O -4.1%
O=C(/C=C/c1ccccc1Cl)Nc1ccccc1 -7.35%
COCCOc1ccc(C(F)(F)F)cc1N 16.5%
Nc1cc(OCC(F)(F)F)cc(OCC(F)(F)F)c1 2.81%
C=CCSc1nc2c(c(=O)[nH]c(=O)n2C)n1Cc1ccc(C)cc1 1.91%
CN1c2ccsc2/C(=N/Nc2ccc(F)cc2)CS1(=O)=O 12.5%
Cc1cc(NC(=O)CSc2nc3ccccc3c(=O)n2C2CCCC2)no1 3.03%
CN(C)c1ccc(NC(=O)CSc2nc3ccccc3c(=O)n2CC2CCCO2)cc1 (stereo unspecified) 1.51%
CCOC(=O)N1CCN(C(=O)CN(CC)S(=O)(=O)c2cc(C)ccc2OC)CC1 -2.01%
O=[N+]([O-])c1ccccc1Nc1ccccc1[N+](=O)[O-] -5.54%
CC(=O)Nc1ccc2c3c(ccc([N+](=O)[O-])c13)CC2 1.46%
COc1ccc(CCC(=O)N2CCCSC2=Nc2ccc(C(C)=O)cc2)cc1 11.6%
O=C1Cc2cc(O)ccc2O1 -1.58%
O=C(O)c1cccc2c1-c1ccc(Cl)cc1C2 -7.17%
Cc1cc2c(OCC(O)CN3CCCC3)cccc2[nH]1 (stereo unspecified) 2.52%
O=C(CCCc1cccs1)Nc1nc2c(s1)CCCC2 12.6%
CCOC(=O)c1ccc(NS(=O)(=O)c2ccc3c(c2)oc(=O)n3C)cc1 69.3%
CCOC(=O)c1ccc(NS(=O)(=O)c2ccc3[nH]c(=O)[nH]c3c2)cc1 5%
Cc1[nH]ccc(=O)c1OCc1ccccc1 6.47%
O=C(O)c1cc(OCc2ccccc2)cc(OCc2ccccc2)c1 1.18%
CCOc1cc(/C=C2/SC(=S)N(Cc3ccccc3)C2=O)ccc1O 6.48%
Cc1ccc(NC(=O)CSc2nnc(CNC(=O)c3ccco3)n2C)cc1C -4.15%
O=C(COC(=O)C1CC2CCCC(C1)C2=O)NNC(=O)c1ccccc1Br (stereo unspecified) -2.58%
COC(=O)[C@]1(C)N[C@H](CN(C)S(=O)(=O)c2ccc(C(C)(C)C)cc2)[C@@H]2C(=O)N(C)C(=O)[C@@H]21 3.98%
Cc1cc(C)n(/N=C/c2ccco2)c(=O)c1C#N 11.3%
O=C1/C(=C/c2cccs2)SC(=S)N1C1CCS(=O)(=O)C1 (stereo unspecified) 0.42%
Cc1ccc(/C=C2\SC(=S)N(C3CCS(=O)(=O)C3)C2=O)o1 (stereo unspecified) -0.73%
Cc1ccc(C(=O)N/C(=C/c2ccco2)C(=O)NC2CCS(=O)(=O)C2)cc1 (stereo unspecified) -1.97%
Cc1ccc(/C=C2\SC(=S)N(C3CCS(=O)(=O)C3)C2=O)cc1 (stereo unspecified) 6.18%
O=C1/C(=C/c2ccccc2)SC(=S)N1C1CCS(=O)(=O)C1 (stereo unspecified) -6.69%
CC1c2ccccc2N(NC(=O)Cc2ccccc2)C1C (stereo unspecified) 1.5%
CC(=O)c1ccc(N2CCN(C(=O)c3ccc(OCc4c(C)noc4C)cc3)CC2)cc1 -23.2%
CCn1c(SCC(=O)NNC(=O)Cc2ccccc2)nnc1-c1ccccc1 6.74%
CNc1ccc(OC)cc1-n1cnc(-c2ccc([N+](=O)[O-])cc2)c1 -2.92%
O=C(NCc1ccccn1)C(=O)NCc1ccccn1 5.11%
O=C(NCc1ccccn1)/C(=N/O)c1ccccc1 1.42%
Cn1nc(C(C)(C)C)cc1C(=O)NCc1ccc2c(c1)OCO2 5.42%
N#C/C(=C/c1cccn1-c1cccc(C(=O)O)c1)c1ccc(F)cc1 0.42%
N#CC(C#N)=Cc1cccn1-c1ccc(S(N)(=O)=O)cc1 -2.79%
O=C(O)c1ccc(COc2ccc3ccccc3c2/C=C2/NC(=O)N(c3ccccc3)C2=O)cc1 24.9%
O=C1N/C(=C/c2cccn2-c2ccccc2)C(=O)N1Cc1ccccc1F 0%
O=C(O)c1ccc(COc2ccccc2/C=C2/NC(=O)N(c3cccc(Cl)c3)C2=O)cc1 32.2%
Cc1c(C(=O)O)cccc1-c1ccc(/C=C2/NC(=O)N(c3ccccc3)C2=O)o1 18.3%
O=C(O)c1cccc(-n2cccc2/C=C2/NC(=O)N(c3ccc(Cl)cc3)C2=O)c1 -7.27%
O=C(O)c1cc(-c2ccc(/C=C3\NC(=O)N(c4ccccc4)C3=O)o2)ccc1Cl 25.2%
Cn1c(C(=O)NCc2cccs2)cc2oc3ccccc3c21 2.73%
O=C(NC1(C(F)(F)F)NC(=O)N(CC2CCCCC2)C1=O)c1ccco1 (stereo unspecified) 9.27%
CCN(C(=O)c1cn(C)c(=O)c2ccccc12)c1ccccc1F -11.6%
Cn1cc(CCNCc2cn[nH]c2-c2ccc(-c3ccccc3)cc2)cn1 -3.24%
CC(C)Cc1cc(C(=O)O)c2ccccc2n1 5.6%
CCn1c(Cc2ccccc2)nnc1SCC(=O)Nc1ccc(C)cc1 -8.39%
CC(C)c1ccc(NC(=O)Cc2cn(C)c3ccccc23)cc1 4.75%
CCc1ccccc1NC(=O)Cc1cn(C)c2ccccc12 -13.9%
Cc1ccc(N(C(=O)Cn2nnc(-c3ccc(C)o3)n2)C(C(=O)NC2CCCC2)c2ccco2)cc1 (stereo unspecified) 1.99% and -5.57%
Cc1ccc(-c2nnn(CC(=O)N(c3ccccc3)C(C(=O)NC3CCCC3)c3ccco3)n2)o1 (stereo unspecified) -1.78% and -5.18%
COCCN(Cc1ccc(C)c(Br)c1)C(=O)Cn1cnc(S(=O)(=O)N2CCCC2)c1 27.4%
CC(C)CCNC(=O)c1cccnc1Sc1ccccc1 -0.39%
CN(C)C(CNC(=O)c1ccccc1C(F)(F)F)c1ccco1 (stereo unspecified) 19%
Cc1ccc(C(C)C)cc1OCCCCN1CCCC1 -6.06%
Cc1ccc(S(=O)(=O)NC(=O)Nc2c(C)cccc2C)cc1 -2.09%
CCOC(=O)/C=C1\SCC(=O)N1CC(=O)NC(C)C 0.13%
CCOC(=O)/C=C1\SCC(=O)N1CC(=O)NC(C)c1ccccc1 (stereo unspecified) -4.1%
O=C(CSc1nc2ccccc2n1Cc1ccccc1)N/N=C/c1ccccc1C(=O)O -4.24%
